Measurements published in PubChem BioAssay (Tox21).
Results filed as inconclusive are left out. Active and inactive are the calls of the source. Unless noted, calls come from the whole dose curve; as a rule, active = well fitted curve in the direction sought with a large enough effect in the repeat runs; inconclusive = weak or mixed curves; inactive = no such curve, though single readings can be large; an effect the other way counts as inactive or inconclusive.

Tests used:
[1] = target: Peroxisome proliferator-activated receptor delta (Homo sapiens) (UniProt Q03181); experiment: qHTS assay to identify small molecule agonists of the peroxisome proliferator-activated receptor delta (PPARd) signaling pathway (AID 743212; calls by dose curve;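 note: HEK293H cells with PPARd UAS beta-lactamase reporter GeneBLAzer system; % is set by controls: 0 for no effect and ±100 for the full control effect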)
Sequence of Peroxisome proliferator-activated receptor delta (Homo sapiens) (Q03181 whole entry, looked up): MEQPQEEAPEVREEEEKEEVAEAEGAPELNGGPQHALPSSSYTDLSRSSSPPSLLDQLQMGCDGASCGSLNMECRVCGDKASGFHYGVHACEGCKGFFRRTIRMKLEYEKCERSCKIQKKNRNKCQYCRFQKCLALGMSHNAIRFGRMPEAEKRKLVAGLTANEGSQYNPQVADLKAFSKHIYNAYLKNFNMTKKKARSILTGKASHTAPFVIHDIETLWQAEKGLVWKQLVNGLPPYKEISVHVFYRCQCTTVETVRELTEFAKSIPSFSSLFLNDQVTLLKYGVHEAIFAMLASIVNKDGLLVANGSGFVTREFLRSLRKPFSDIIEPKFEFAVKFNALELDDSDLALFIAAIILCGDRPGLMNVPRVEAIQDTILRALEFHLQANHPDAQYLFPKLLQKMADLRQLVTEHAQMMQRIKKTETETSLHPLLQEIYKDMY
How it was run: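 Beta-lactamase reporter readout: a ratiometric FRET signal from the LiveBLAzer substrate after 2 h at room temperature. Compound exposure at 37 °C in PPARδ-bla HEK293H cells driven by an upstream activator sequence.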

[2] = qHTS assay to identify small molecule antagonists of the peroxisome proliferator-activated receptor delta (PPARd) signaling pathway - cell viability counter screen (AID 743213); note: % is set by controls: 0 for no effect and ±100 for the full control effect; nearly all actives have a fitted effect of over 50% in size
How it was run: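 Agonist-stimulated (L165041, 300 nM final) HEK293H PPARd UAS-bla cells are exposed to compounds for 17 h at 37 C, and ATP-based luminescence (CellTiter-Glo) from the same wells reports cytotoxicity.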

[3] = qHTS assay to identify small molecule agonists of the farnesoid-X-receptor (FXR) signaling pathway - cell viability counter screen (AID 743218); note: % is set by controls: 0 for no effect and ±100 for the full control effect; nearly all actives have a fitted effect of over 45% in size
How it was run: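 Viability counter screen in the same wells: CellTiter-Glo luminescence, 30 min room-temperature incubation, measured after the beta-lactamase read. Cells were GeneBLAzer FXR-UAS-bla HEK 293T, compound-treated 16 h at 37C.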

[4] = qHTS assay to identify small molecule antagonists of the farnesoid-X-receptor (FXR) signaling pathway - cell viability counter screen (AID 743221; active = well fitted cell-killing curve with a large enough effect in the repeat runs, not every such curve was filed as active; note: % is set by controls: 0 for no effect and ±100 for the full control effect; nearly all actives have a fitted effect of over 50% in size)
How it was run: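 In GeneBLAzer FXR-UAS-bla HEK 293T cells stimulated with 50 uM chenodeoxycholic acid (final), compounds acted for 16 h at 37 C. Viability was assessed afterwards by CellTiter-Glo luminescence.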

[5] = qHTS assay to identify small molecule agonists of the vitamin D receptor (VDR) signaling pathway - cell viability counter screen (AID 743224); note: series mostly up to about 63 µM; % is set by controls: 0 for no effect and ±100 for the full control effect; nearly all actives have a fitted effect of over 50% in size
How it was run: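 Counter screen run in the same wells as the VDR-bla reporter assay: CellTiter-Glo luminescence, 30 min at room temperature, after 16 h compound treatment at 37C of cells pre-plated for 4 h.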

[6] = qHTS assay to identify small molecule antagonists of the vitamin D receptor (VDR) signaling pathway - cell viability counter screen (AID 743225); note: % is set by controls: 0 for no effect and ±100 for the full control effect; nearly all actives have a fitted effect of over 50% in size
How it was run: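 Luminescent cell viability (CellTiter-Glo) in VDR-bla HEK 293T cells after 16 h compound exposure at 37C in the presence of 3 nM final 1-alpha,25-dihydroxy vitamin D3.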

[7] = qHTS assay to identify small molecule agonists of the NFkB signaling pathway (AID 1159509; active = well fitted curve in the direction sought with a large enough effect in the signal ratio in the repeat runs, not every such curve was filed as active; the % refers to the signal ratio; note: series mostly up to about 61 µM; % is set by controls: 0 for no effect and ±100 for the full control effect)
How it was run: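 Pathway activation was measured in ME-180 cells stably expressing beta-lactamase under NF-kB response element control. Substrate cleavage was read as the 460/530 nm emission shift after 5 hr compound incubation.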

[8] = qHTS assay to identify small molecule agonists of the endoplasmic reticulum stress response signaling pathway (AID 1159516; active = well fitted activation curve with a large enough effect in the signal ratio in the repeat runs, not every such curve was filed as active; the % refers to the signal ratio; note: % is set by controls: 0 for no effect and ±100 for the full control effect)
How it was run: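 Ratiometric FRET readout (405 nm excitation; 460 and 530 nm emission) of a beta-lactamase gene driven by the ER stress response element, after 2 hr substrate loading. HeLa ESRE-bla cells were seeded overnight and treated with compounds for only 5 hr at 37 C.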

[9] = qHTS assay to identify small molecule agonists of the endoplasmic reticulum stress response signaling pathway - cell viability counter screen (AID 1159517; calls by dose curve)
How it was run: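 ESRE-bla HeLa cells (1,500/well) were plated overnight at 37 C and exposed to compounds for 5 hr. After the 2 hr beta-lactamase substrate read, CellTiter-Glo went into the same wells, and luminescence was read after 30 min at room temperature.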

[10] = qHTS assay to identify small molecule antagonists of the retinoid-related orphan receptor gamma (ROR-gamma) signaling pathway - cell viability counter screen (AID 1159520)
How it was run: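 Cytotoxicity was read from cellular ATP (CellTiter-Glo luminescence) after 16 hr at 37 C with 1 uM doxycycline induction. The inducer was added 2 hr after compound transfer to Tet-on ROR gamma CHO cells.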

[11] = target: Nuclear receptor ROR-gamma (Homo sapiens) (UniProt P51449); experiment: qHTS assay to identify small molecule antagonists of the retinoid-related orphan receptor gamma (ROR-gamma) signaling pathway (AID 1159521)
How it was run: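 CHO cells expressing RORγ under a TET-on promoter, luciferase under RORE control. Dox 1 uM final, 16 h; compounds added 2 h prior. Luminescence decrease measured.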

[12] = qHTS assay to identify small molecule agonists of the AP-1 signaling pathway (AID 1159526; calls by dose curve; note: % is set by controls: 0 for no effect and ±100 for the full control effect)
[13] = qHTS assay to identify small molecule agonists of the peroxisome proliferator-activated receptor delta (PPARd) signaling pathway - cell viability counter screen (AID 743211); note: % is set by controls: 0 for no effect and ±100 for the full control effect; nearly all actives have a fitted effect of over 55% in size
How it was run: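 Luminescent ATP viability assay (CellTiter-Glo, 30 min RT) in UAS-bla HEK293H cells carrying the PPAR delta reporter construct, 3000 cells/well, after a 17 h compound treatment at 37 C.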

[14] = target: Bile acid receptor (Homo sapiens) (UniProt Q96RI1); experiment: qHTS assay to identify small molecule antagonists of the farnesoid-X-receptor (FXR) signaling pathway (AID 743217; active = well fitted inhibition curve with a large enough effect in the signal ratio in the repeat runs, not every such curve was filed as active; the % refers to the signal ratio; note: % is set by controls: 0 for no effect and ±100 for the full control effect)
Sequence of Bile acid receptor (Homo sapiens) (Q96RI1 whole entry, looked up): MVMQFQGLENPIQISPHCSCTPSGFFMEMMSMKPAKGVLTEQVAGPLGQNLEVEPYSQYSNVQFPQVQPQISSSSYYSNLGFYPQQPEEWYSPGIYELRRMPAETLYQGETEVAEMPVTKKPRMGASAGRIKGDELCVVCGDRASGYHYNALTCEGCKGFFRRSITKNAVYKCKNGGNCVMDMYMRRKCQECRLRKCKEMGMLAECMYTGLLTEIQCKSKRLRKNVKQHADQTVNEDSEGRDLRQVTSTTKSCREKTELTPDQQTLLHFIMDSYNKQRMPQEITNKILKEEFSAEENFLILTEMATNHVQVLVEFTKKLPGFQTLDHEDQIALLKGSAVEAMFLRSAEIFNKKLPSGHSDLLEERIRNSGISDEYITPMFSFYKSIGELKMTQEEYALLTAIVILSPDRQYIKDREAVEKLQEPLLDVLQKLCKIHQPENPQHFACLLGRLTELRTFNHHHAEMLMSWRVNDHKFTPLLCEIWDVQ
How it was run: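 Antagonist mode: chenodeoxycholic acid at 50 uM final stimulates a UAS-driven beta-lactamase reporter in HEK 293T FXR-bla cells during 16 h, 37C compound exposure. Read-out is FRET substrate fluorescence after 2 h at room temperature.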

[15] = target: Bile acid receptor (Homo sapiens) (UniProt Q96RI1); experiment: qHTS assay to identify small molecule agonists of the farnesoid-X-receptor (FXR) signaling pathway (AID 743220; active = well fitted activation curve with a large enough effect in the signal ratio in the repeat runs, not every such curve was filed as active; the % refers to the signal ratio; note: % is set by controls: 0 for no effect and ±100 for the full control effect)
How it was run: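 FXR-UAS-bla HEK 293T cells carrying a UAS-driven beta-lactamase reporter were plated for 5 h at 37C/5% CO2, then exposed to DMSO-dissolved Tox21 10K compounds for 16 h at 37C. A LiveBLAzer B/G FRET substrate was loaded for 2 h at room temperature before fluorescence reading.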

[16] = target: Vitamin D3 receptor (Homo sapiens) (UniProt P11473); experiment: qHTS assay to identify small molecule agonists of the vitamin D receptor (VDR) signaling pathway (AID 743222; calls by dose curve; note: % is set by controls: 0 for no effect and ±100 for the full control effect)
Sequence of Vitamin D3 receptor (Homo sapiens) (P11473 whole entry, looked up): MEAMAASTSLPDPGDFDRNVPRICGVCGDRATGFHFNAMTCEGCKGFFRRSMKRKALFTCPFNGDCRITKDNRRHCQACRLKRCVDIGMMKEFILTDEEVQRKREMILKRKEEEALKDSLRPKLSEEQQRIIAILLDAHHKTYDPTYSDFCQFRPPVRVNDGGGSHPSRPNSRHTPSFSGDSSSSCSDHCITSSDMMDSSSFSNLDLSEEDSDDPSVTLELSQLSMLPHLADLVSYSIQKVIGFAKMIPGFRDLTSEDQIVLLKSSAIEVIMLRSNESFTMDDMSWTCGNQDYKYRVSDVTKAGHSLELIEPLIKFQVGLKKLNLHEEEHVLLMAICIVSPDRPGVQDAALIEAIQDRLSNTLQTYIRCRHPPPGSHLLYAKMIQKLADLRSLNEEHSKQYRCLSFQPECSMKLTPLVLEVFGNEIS
How it was run: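 Agonist mode, beta-lactamase reporter: fluorescence from LiveBLAzer B/G FRET substrate (2 h, room temperature) read after 16 h compound treatment at 37 C of VDR-bla cells, which were pre-incubated 4 h after seeding.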

[17] = target: Vitamin D3 receptor (Homo sapiens) (UniProt P11473); experiment: qHTS assay to identify small molecule antagonists of the vitamin D receptor (VDR) signaling pathway (AID 743223; active = well fitted inhibition curve with a large enough effect in the signal ratio in the repeat runs, not every such curve was filed as active; the % refers to the signal ratio; note: % is set by controls: 0 for no effect and ±100 for the full control effect)
How it was run: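 Agonist 1alpha,25-dihydroxyvitamin D3 (3 nM in well) was added with each compound to VDR-bla cells preincubated 4 h. Cells stood 16 h at 37C, then FRET substrate 2 h at room temperature; fluorescence intensity recorded.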

[18] = qHTS assay to identify small molecule agonists of the AP-1 signaling pathway - cell viability counter screen (AID 1159525; calls by dose curve; note: nearly all actives have a fitted effect of over 55% in size)
How it was run: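 Intracellular ATP by Cell Titer Glo luminescence (30 min, RT) in the same ME-180 AP-1-bla wells after the 5 h compound exposure at 37 °C. Normalised to tetra n-octyl ammonium bromide and DMSO controls.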

[19] = target: Peroxisome proliferator-activated receptor delta (Homo sapiens) (UniProt Q03181); experiment: qHTS assay to identify small molecule antagonists of the peroxisome proliferator-activated receptor delta (PPARd) signaling pathway (AID 743215; active = well fitted inhibition curve with a large enough effect in the signal ratio in the repeat runs, not every such curve was filed as active; the % refers to the signal ratio)
How it was run: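 Agonist L165041 (300 nM final) added with compound to PPARd-bla HEK293H UAS-bla reporter cells; 17 h incubation at 37 C. Read-out: LiveBLAzer FRET substrate, 2 h at room temperature, fluorescence intensity.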

[20] = qHTS assay to identify small molecule agonists of the NFkB signaling pathway - cell viability counter screen (AID 1159515; calls by dose curve; note: series mostly up to about 61 µM; % is set by controls: 0 for no effect and ±100 for the full control effect; nearly all actives have a fitted effect of over 55% in size)
How it was run: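 Read by CellTiter-Glo luminescence (30 min, room temperature) in the wells also used for the beta-lactamase FRET read. ME-180 NFkB-bla cells at 2,000 per well were plated overnight, then exposed to compound for 5 hr at 37 C.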

CCO[Si](CCCS)(OCC)OCC
inactive: outcome [1] | outcome [2] | Potency [3] | outcome [4] | Potency [5] | outcome [6] | outcome [7] | outcome [8] | Potency [9] | outcome [10] | outcome [11] | outcome [12]

CCCCCCOC(=O)CC
inactive: outcome [13] | outcome [1] | outcome [2] | Potency [14] | Potency [3] | Potency [15] | outcome [4] | outcome [16] | outcome [17] | Potency [5] | outcome [6] | outcome [7] | outcome [8] | Potency [9] | outcome [11] | outcome [18] | outcome [12]

O=C(O)Cc1cn(-c2ccccc2)nc1-c1ccc(Cl)cc1
inactive: outcome [13] | outcome [1] | outcome [2] | outcome [19] | Potency [3] | outcome [4] | Potency [5] | outcome [6] | outcome [7] | outcome [8] | Potency [9] | outcome [10] | outcome [11] | outcome [18] | outcome [12]

CC(=O)Nc1cccc(C)c1
inactive: outcome [13] | outcome [1] | outcome [2] | Potency [3] | outcome [4] | outcome [17] | Potency [5] | outcome [6] | outcome [7] | outcome [8] | Potency [9] | outcome [11] | outcome [12]

O=C(OCc1ccccc1)C(=O)OCc1ccccc1
inactive: outcome [1] | outcome [2] | outcome [19] | Potency [3] | outcome [4] | outcome [16] | outcome [17] | Potency [5] | outcome [6] | outcome [7] | outcome [20] | outcome [10] | outcome [11] | outcome [18] | outcome [12]

C=C(C)C(=O)OCC(C)(C)COC(=O)C(=C)C
inactive: outcome [13] | outcome [1] | outcome [2] | outcome [19] | Potency [3] | outcome [4] | Potency [5] | outcome [6] | outcome [7] | outcome [8] | Potency [9] | outcome [10] | outcome [11] | outcome [18] | outcome [12]

O=C(CCNNC(=O)c1ccncc1)NCc1ccccc1
inactive: outcome [13] | outcome [2] | Potency [14] | Potency [3] | Potency [15] | outcome [4] | outcome [16] | outcome [17] | Potency [5] | outcome [7] | outcome [8] | Potency [9] | outcome [10] | outcome [11] | outcome [12]

O=C1O[C@@H]2[C@@H](O)[C@H](O)O[C@@H]2[C@H]1O
inactive: outcome [13] | outcome [2] | Potency [14] | Potency [3] | Potency [15] | outcome [4] | outcome [16] | outcome [17] | Potency [5] | outcome [6] | outcome [7] | outcome [8] | Potency [9] | outcome [10] | outcome [11] | outcome [18] | outcome [12]

Cc1cc2cc3c(C)cc(=O)oc3c(C)c2o1
inactive: outcome [13] | outcome [1] | outcome [2] | outcome [19] | Potency [3] | outcome [4] | outcome [16] | outcome [17] | Potency [5] | outcome [6] | outcome [20] | outcome [8] | Potency [9] | outcome [10] | outcome [11] | outcome [18] | outcome [12]

CCCCNC1CC(C)(C)NC(C)(C)C1
inactive: outcome [13] | outcome [1] | outcome [2] | outcome [19] | Potency [3] | outcome [4] | outcome [16] | outcome [17] | Potency [5] | outcome [7] | outcome [10] | outcome [11] | outcome [18] | outcome [12]

CN1CCN(CC(=O)N2c3ccccc3C(=O)Nc3cccnc32)CC1
inactive: activity change, negative = cytotoxicity [13] -5.11% [at 5.95 µM] | activation [1] -1.15% [at 5.95 µM] | viability change, negative = cytotoxic [2] 18.4% [at 6.26 µM] | ratio activity, negative = inhibition [19] 1.31% [at 6.26 µM] | viability change, negative = cytotoxic [3] 9.72% [at 5.95 µM] | activity change, negative = cytotoxicity [4] -5.73% [at 5.95 µM] | activation [16] 2.22% [at 6.01 µM] | activity change, negative = inhibition [17] -1.37% [at 6.95 µM] | activity change, negative = cytotoxicity [5] 0.894% [at 5.95 µM] | viability change, negative = cytotoxic [6] -0.964% [at 6.95 µM] | activation [7] -0.0785% [at 6.95 µM] | activation [8] -0.546% [at 6.95 µM] | activity change, negative = cytotoxicity [9] -3.52% [at 6.95 µM] | activity, negative = cytotoxicity [10] 3.19% [at 8.39 µM] | activity change, negative = inhibition [11] 14.7% [at 8.39 µM] | viability change, negative = cytotoxic [18] 2.29% [at 6.97 µM] | activation [12] -1.4% [at 6.97 µM]

Cc1ccccc1OCC(O)CO (configuration not stated)
inactive: outcome [13] | outcome [1] | outcome [2] | outcome [19] | Potency [3] | outcome [4] | outcome [17] | outcome [6] | outcome [7] | outcome [8] | Potency [9] | outcome [10] | outcome [11] | outcome [18] | outcome [12]

Cc1ccccc1C(=O)Nc1ccc(C(=O)N2CCCC(N(C)C)c3ccccc32)cc1 (configuration not stated)
inactive: outcome [2] | Potency [3] | Potency [15] | outcome [4] | outcome [16] | Potency [5] | outcome [6] | outcome [7] | outcome [8] | Potency [9] | outcome [10] | outcome [11] | outcome [18] | outcome [12]

COc1cc2c(cc1OC)C(=O)CC2
inactive: outcome [13] | outcome [1] | outcome [2] | outcome [19] | outcome [4] | outcome [16] | outcome [17] | Potency [5] | outcome [7] | outcome [20] | outcome [11] | outcome [18] | outcome [12]

CC(C)=CCOC(=O)c1ccccc1
inactive: outcome [13] | outcome [1] | outcome [2] | outcome [19] | Potency [3] | outcome [4] | outcome [7] | outcome [8] | Potency [9] | outcome [11] | outcome [18] | outcome [12]

CC(C)c1ccc2cc(C(C)C)ccc2c1
inactive: outcome [13] | outcome [2] | Potency [3] | outcome [4] | outcome [16] | outcome [17] | Potency [5] | outcome [7] | outcome [8] | Potency [9] | outcome [10] | outcome [11] | outcome [18] | outcome [12]

CC1(CO)CN(c2ccccc2)NC1=O (configuration not stated)
inactive: outcome [13] | outcome [2] | outcome [19] | outcome [16] | outcome [17] | outcome [8] | Potency [9] | outcome [10] | outcome [11] | outcome [18] | outcome [12]

Cc1ccc(C=O)cc1C
inactive: outcome [13] | outcome [2] | Potency [14] | Potency [3] | Potency [15] | outcome [4] | outcome [16] | outcome [17] | Potency [5] | outcome [6] | outcome [20] | outcome [8] | Potency [9] | outcome [10] | outcome [11] | outcome [12]
